This is an account of results in PubChem BioAssay (NCI).

Assay in all cases: NCI-60 one-dose screen, 48 h (100 = growth as untreated, 0 = no growth, -100 = all killed)
Holding throughout (conditions): 10 µM

Test [1] has as its system HT29 colon.
Test [2] relates to SNB-75 CNS.
In test [3] the test system is U251 CNS.
Test [4] concerns PC-3 prostate.
The subject of test [5] is UACC-62 melanoma.
In test [6] the test system is LOX IMVI melanoma.
In test [7] the test system is SK-MEL-28 melanoma.
The test system of test [8] is SK-MEL-2 melanoma.
The subject of test [9] is SK-MEL-5 melanoma.
Test [10] relates to SNB-19 CNS.

The panel holds about 83,000 compounds, 20% with a hit somewhere; the sample as a whole holds those more often.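 Single-concentration screen, 48 h exposure, 96-well plates. Endpoint: percent growth. Below 10 = active.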 Unmarked numbers belong to inactive results. The source made the active and inactive calls.

As to `CC(C)(C)c1cc(Br)cc(C(C)(C)C)c1O`, the growth is 113% in test [1]; 95.7% in [2]; 99.8% in test [3]; 94.4% in [4]; 99.3% in test [5]; 99.1% in test [6]. In addition, the results for the growth in [7] and in [8] were 112% and 118%, respectively.

Consider `CN(C)CCN=c1nc2c(c(N)n1-c1ccccc1)c(=S)n(-c1ccccc1)c(=S)n2-c1ccccc1`, for which the growth in test [1] is -35.7% (active); in [2], 79%; in test [3], 2.1% (active); in [9], -98.8% (active); in test [5] it was -90.3% (active); in [6], -61.4% (active). Further, the growth in test [7] was -100% (active).

For the molecule `CCCCCCN(CCCCCC)CC(O)c1ccc2c3c(cccc13)CC2` (stereo not drawn), the growth is -4.58% (active) in test [1]; 120% in test [2]; 49.5% in test [3]; 51.5% in [4]; 59.7% in test [9]; 65.2% in test [5]. Besides, the figures for the growth in [6], in test [7] and in test [8] were 21.4%, 71.7% and 55.8%, respectively.

Consider `CCCCOc1ccc(NC(=O)Nc2nnc(C)s2)cc1`, for which the growth in [1] is 99.4%; in test [2], 105%; in test [3], 93.2%; in [4] it was 92.5%; in test [9], 102%; in test [5] it was 82.5%. The growth in test [6] was 78.9%; in [7], 106%; in test [8] it was 105%.

`CCOC(=O)CCC(NC(=O)c1ccc(N)cc1)C(=O)OCC` (stereo not drawn): the growth is 99.4% in test [1]; 113% in [2]; 105% in test [3]; 89.8% in [4]; 105% in test [9]; 103% in [5]. The growth was 100% in [6] and 105% in test [7].

`O=C(NN1C(=O)CSC1c1ccc(Cl)cc1)c1cccnc1` (stereo not drawn): the growth in test [1] is 109%; in test [2], 110%; in test [10] it was 113%; in test [3] it was 99.5%; in test [9], 102%; in test [5], 125%. The growth in [6] is 102%; in [8] it was 109%.

Turning to `O=C1C(=O)c2ccccc2C(O)=C1CCCc1ccc(C2CCCCCC2)cc1`, the growth in [1] is 28.5%; in test [2], 49.3%; in test [3], 46.1%; in test [4], 20.9%; in test [9], 25.2%; in test [5], 46.6%. For the same molecule, the figures for the growth in [6], in test [7] and in [8] were 16.5%, 49.7% and 88.1%, respectively.

In the case of `COc1cc(-c2cc(-c3cc4c([nH]c5ccccc54)c(-c4cc(OC)c(OC)c(OC)c4)n3)cc(-c3ccccc3)n2)cc(OC)c1OC`, the growth in test [1] is 44.4%; in [2], 36.2%; in test [3] it was 62.1%; in test [4], 48.3%; in [9], 40.1%; in test [5], 40%. For the same molecule, the growth in test [6] is 59.5%; in test [7] it was 62.5%; in test [8], 46%.

For `CCOC(=O)CNC(=O)CCCCSc1ncnc2nc[nH]c12`, the growth in test [1] was 103%; in test [2] it was 95.3%; in [3], 106%; in [4], 91%; in [9] it was 93.4%; in test [5] it was 94.9%. For the same molecule, the results for the growth in [6], in test [7] and in test [8] were 102%, 110% and 97.6%, respectively.

For the molecule `Cc1nc2c(c(=O)[nH]1)OCN(Cc1ccccc1)C2`, the growth in test [1] is 105%; in test [10] it was 97.2%; in test [3], 108%; in test [4], 89.1%; in [9], 102%; in [5] it was 105%. The results for the growth in [6], in [7] and in test [8] were 101%, 105% and 130%, respectively.

Regarding `COc1cccc(C2C3=C(COC3=O)N(CCO)c3cc(OC)ccc32)c1` (stereo not drawn), the growth in [1] is -8.66% (active); in [10], 33.3%; in test [3], 12.7%; in test [4] it was 26.9%; in [9], -3.6% (active); in test [5] it was 14.6%. Besides, the growth in test [6] was 23.9%; in test [7], 56.1%.

Take `CCc1ccc2c(c1)N(CCO)C1=C(C(=O)OC1)C2c1ccccc1` (stereo not drawn): the growth in test [1] is 86.3%; in test [10], 104%; in test [3], 45.4%; in test [4] it was 93.5%; in test [9], 87.3%; in [5], 70.6%. Also, the growth is 94.5% in [6] and 90.9% in test [7].

On to `Fc1ccc2nc(-c3nc(-c4ccccc4)n4ccccc34)[nH]c2c1`, for which the growth in [1] is -52.6% (active); in [10], -36.5% (active); in test [3], -67% (active); in test [9] it was 4% (active); in test [5], 3.95% (active); in test [6] it was 15.2%. Moreover, the growth is -9.19% (active) in test [7] and -30.3% (active) in test [8].

As to `N#CCCN1C/C(=C/c2ccc(Cl)cc2)C(=O)/C(=C/c2ccc(Cl)cc2)C1`, the growth was -36.1% (active) in test [1]; -28% (active) in test [10]; -95.3% (active) in test [3]; -39.6% (active) in test [4]; -60.6% (active) in test [9]; -66.1% (active) in [5]. Also, the growth in [6] is -80.4% (active); in test [7], -61.4% (active); in [8] it was 19%.
